High-throughput results: PubChem, National Center for Advancing Translational Sciences (NCATS)
MARV entry inh: qHTS for inhibitors of binding or entry into cells for Marburg Virus; Potency, µM (titrated, usually from 37.8 µM), for the others: top-dose activity change, negative = inhibition, actives largely listed as inhibitors; 300,000 tested, 1.8% active; Marburg virus pseudotyped entry inhibition, cell reporter; calls by dose curve; tested in HEK293 cells; note: potency is the fitted concentration of half-maximal effect; % is set by controls: 0 for no effect and ±100 for the full control effect
Pf growth 96h: Primary qHTS for delayed death inhibitors of the malarial parasite plastid, 96 hour incubation. P. falciparum luciferase reporter growth, 96 h. Potency, µM (series often up to 28.7 µM), for inactives: at the top dose activity change, negative = inhibition, hits mostly inhibitors. 320,000 tested, 6.9% active. AID 504834, 2011; note: potency is the fitted concentration of half-maximal effect; % is set by controls: 0 for no effect and ±100 for the full control effect
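Luminescence readout: decreased luciferase signal marks inhibited growth of reporter-expressing P. falciparum in infected red cells (2% hematocrit, 0.05% parasitemia final), exposed to compound two generations (96 h, 37 C, 5% CO2).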
Pf growth 48h: Primary qHTS for delayed death inhibitors of the malarial parasite plastid, 48 hour incubation; Potency, µM (top dose mostly 28.7 µM), without a hit: at the highest dose activity change, negative = inhibition, most hits filed as inhibitors; P. falciparum luciferase growth in erythrocytes, 48 h; 310,000 tested, 5.9% active; note: potency is the fitted concentration of half-maximal effect; % is set by controls: 0 for no effect and ±100 for the full control effect
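Read-out is firefly luciferase luminescence from an integrated reporter in P. falciparum, so falling signal marks reduced parasite growth. Infected erythrocytes were at 2% hematocrit and 0.1% parasitemia (final) in Albumax-supplemented RPMI 1640.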
Lassa entry inh: qHTS for Inhibitors of binding or entry into cells for Lassa Virus. Lassa virus pseudotype entry inhibition, cell reporter. Potency, µM (titrated, usually from 37.9 µM), without a hit: top-dose activity change, negative = inhibition, most hits filed as inhibitors. 300,000 tested, 1.2% active. AID 540256, 2011; calls by dose curve; tested in HEK293 cells; note: potency is the fitted concentration of half-maximal effect; % is set by controls: 0 for no effect and ±100 for the full control effect; nearly all actives have a fitted effect of over 50% in size
Shiga inhibitor: A qHTS for Small Molecule Inhibitors of Shiga Toxin. AID 2315, 2010. inhibition, % at 38.7 µM. Vero cells, Shiga toxin protein synthesis inhibition reporter. 290,000 tested, 9.2% active; in the data active = inhibition mostly above about 28%, no sharp cut-off; inactive = mostly below about 43%; note: 0% is about no effect
CHX counter: Cycloheximide Counterscreen for Small Molecule Inhibitors of Shiga Toxin; cell reporter, cycloheximide protein synthesis inhibition counterscreen; max response, %; 300,000 tested, 12% active; AID 2314, 2010; in the data active = max response mostly above about 13%, no sharp cut-off; inactive = mostly below about 14%; note: read at 38.3 µM for the half of the compounds with a filed dose; 0% is about no effect
* marks the source's active call; other numbers are inactive results; ? = inconclusive; · = no result shown; + = active, no number; [ ] = remark or other dose. A selection: hits, their analogues and other compounds. The true share with any hit is near 19%. Unless noted, calls come from the whole dose curve; as a rule, active = well fitted inhibition curve with a large enough effect; inconclusive = small, poorly fitted or top-dose-only effect, or another doubt; inactive = no such curve, though single readings can be large or run the other way.

SMILES	MARV entry inh	Pf growth 96h	Pf growth 48h	Lassa entry inh	Shiga inhibitor	CHX counter
CC(C)(O)C(=O)N=Nc1c(O)[nH]c2ccccc12	-7.4%[46.1 µM]	2.3%	111.6%	6.1%	61.3*	33.5*
O=C(COC(=O)c1ccc(O)cc1)Nc1ncc(Cl)cc1Cl	-14.8%[46.1 µM]	-0.3%	10.8%	-14.5%[46.1 µM]	-19.9	-2.7
FC(F)(F)c1ccccc1NC1=NCCCS1	-21.9%[46.1 µM]	0.0%	10.2%	22.7%	-23.1	-1.8
CCCCN1C(=O)NC(=O)C2(Cc3c(nc4c(C)cccn4c3=O)N3CCc4ccccc4C32)C1=O (centres undefined)	-14.5%	0.0%	9.28µM*	-14.6%	-3.7	-2.6
O=C(CCC(=O)c1cccs1)NNC(=O)c1ccccc1O	1.2%	-8.4%	10.0%	7.1%	·	·
CCCCC(=O)Nc1ccccc1C(=O)OCC(=O)c1ccc2c(c1)OCCO2	-12.5%	32.9%	49.3%	?	+	38.3*
Cc1ccc(-c2cc(-c3nnc(SCC(=O)NCC(C)C)n3N)c3ccccc3n2)cc1	0.3%	-9.8%[5.75 µM]	-17.3%	0.3%	28.7	35.7*
O=C(O)c1cc(S(=O)(=O)Nc2ccccc2C(=O)O)ccc1O	8.8%	119.4%	47.5%	2.1%	-17.2	-1.6
Oc1ccccc1Nc1nc(NCc2ccco2)c2ccccc2n1	·	2.08µM*	?	·	14.8	-0.9
O=C(Nc1ccon1)c1ccc(Br)s1	19.6%[46.1 µM]	-3.3%	21.0%	12.6%[46.1 µM]	57.5*	24.5*
Cc1cc(C)cc(OCC(=O)NNC(=O)c2ccccn2)c1	·	3.29µM*	5.22µM*	·	·	·
Nc1nnc(CCCCc2cccs2)o1	8.7%	8.7%	11.0%	-12.4%	-8.0	-4.8
Cc1cc(F)ccc1N1CCC(N2CCN(C(C)C)C(CCO)C2)CC1 (centres undefined)	?	10.4µM*	-20.7%	-24.4%	-11.2	0.4
CCn1cc(Br)c(C(=O)NC(=S)Nc2ccc(C(=O)OC)cc2)n1	2.6%	10.2%	3.7%	-5.0%	3.5	1.8
Cc1cccc(-c2noc(CN(C(=O)/C=C/c3ccccc3Cl)C(C)C)n2)c1	-9.3%	-2.8%	14.6%	5.3%	16.4	4.1
O=C(Nc1ccccc1C(=O)NC1CC1)c1ccc([N+](=O)[O-])o1	?	10.4µM*	?	-20.4%	·	·
CCc1ccccc1NC(=O)CNC(=O)CNC(=O)Cc1ccccc1	21.0%	18.5%	26.3%	-0.2%	·	·
c1ccc2nc(-c3nc4ccccc4o3)ccc2c1	?	·	-3.7%	2.31µM*	9.8	6.0
Nn1c(SCC(=O)Nc2ccccc2F)nnc1C1CCCCC1	·	22.5%	23.9%	·	6.7	-1.3
O=C(Nc1nccs1)c1ccccc1[N+](=O)[O-]	0.0%	?	31.7%	0.1%	-14.9	-1.9
Cc1nn(CC(=O)Nc2cccnc2)c(=O)c2ccccc12	-17.4%[46.1 µM]	29.6%	-4.8%	1.4%	-15.3	-5.0
COc1ccc(OC)c(NCc2nnc(-c3ccccc3)o2)c1	27.8%[46.1 µM]	-0.7%	31.2%	9.3%[46.1 µM]	-3.9	-1.5
COC(=O)CSC(=S)N1C(C)CCCC1C (centres undefined)	·	0.0%	-19.7%	·	-13.9	-1.6
Cn1cc([N+](=O)[O-])c(C(=O)Nc2ccc3nc(-c4ccccc4)[nH]c3c2)n1	?	28.5%	?	5.0%	46.7*	41.7*
O=C(COC(=O)c1ccccc1-n1cnnn1)c1ccc(Br)cc1	8.5%	31.4%	58.5%	0.0%	·	·
CC(C)NC(=O)c1onc(CSc2ccc(F)cc2)c1C(=O)NC(C)C	·	9.28µM*	4.65µM*	·	·	·
CC(=O)N1c2ccc(S(=O)(=O)N3CCC(C(=O)NCc4ccc(C)cc4)CC3)cc2CC1C (centres undefined)	-24.9%[46.1 µM]	11.7µM*	?	-3.9%[46.1 µM]	16.7	-2.5
CN(C)C(=Nc1ccccc1)P(=S)(N(C)C)N(C)C	4.3%[46.1 µM]	24.2%	14.7%	?	4.0	-2.7
